Measurements published in PubChem BioAssay (NCI).
This is part of a sample that, as a whole, favours compounds with a hit. Of some 83,000 tested, about 20% had one in any assay.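 The test compound was applied at a single concentration to cells in 96-well plates for 48 hours, and percent growth was recorded.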 Active and inactive are the calls of the source. The calls were made as follows: active = growth percent below 10; inactive = the rest.

What was measured:
Assay in all cases: NCI-60 one-dose screen, 48 h (100 = growth as untreated, 0 = no growth, -100 = all killed)
Details in all cases: 10 µM unless noted
NCI-H23 lung = test system: NCI-H23 lung
NCI-H226 lung = test system: NCI-H226 lung
NCI-H322M lung = test system: NCI-H322M lung
HOP-62 NSCLC = test system: HOP-62 NSCLC
NCI-H460 lung = test system: NCI-H460 lung
HOP-92 NSCLC = test system: HOP-92 NSCLC
NCI-H522 lung = test system: NCI-H522 lung
A549/ATCC NSCLC = test system: A549/ATCC NSCLC
786-0 renal = test system: 786-0 renal
COLO 205 colon = test system: COLO 205 colon
DU-145 prostate = test system: DU-145 prostate
K-562 leukemia = test system: K-562 leukemia
MALME-3M melanoma = test system: MALME-3M melanoma
MDA-MB-231 breast = test system: MDA-MB-231 breast
RXF 393 renal = test system: RXF 393 renal
SF-268 CNS = test system: SF-268 CNS
SF-295 CNS = test system: SF-295 CNS
SF-539 CNS = test system: SF-539 CNS
UACC-257 melanoma = test system: UACC-257 melanoma
M14 melanoma = test system: M14 melanoma

Measured: growth

O=C(c1c[nH]c(=O)c(-c2ccccc2)c1)c1ccccc1O
inactive: NCI-H23 lung 91.7% | NCI-H226 lung 88.7% | NCI-H322M lung 82.7% | HOP-62 NSCLC 86.3% | NCI-H460 lung 96.1% | HOP-92 NSCLC 70.2% | NCI-H522 lung 87.2% | A549/ATCC NSCLC 93.5% | 786-0 renal 88.2% | COLO 205 colon 98.1% | DU-145 prostate 99.7% | K-562 leukemia 78.4% | MALME-3M melanoma 92.5% | MDA-MB-231 breast 98.5% | RXF 393 renal 82.1% | SF-268 CNS 91.5% | SF-295 CNS 92.2% | SF-539 CNS 108% | UACC-257 melanoma 85.7% | M14 melanoma 105%

NC(=S)N/N=C(/CCN1CCCC1)CC(C1=C(O)C2=CCCCC2OC1=O)c1ccccc1 (stereo not given)
inactive: NCI-H23 lung 72.8% | NCI-H226 lung 85.7% | NCI-H322M lung 85.7% | HOP-62 NSCLC 79.1% | NCI-H460 lung 101% | HOP-92 NSCLC 68.3% | NCI-H522 lung 80.1% | A549/ATCC NSCLC 99.4% | 786-0 renal 105% | COLO 205 colon 102% | DU-145 prostate 87.3% | K-562 leukemia 38.8% | MALME-3M melanoma 73% | MDA-MB-231 breast 70.4% | RXF 393 renal 106% | SF-268 CNS 89.6% | SF-295 CNS 98.5% | SF-539 CNS 95.4% | UACC-257 melanoma 73.1% | M14 melanoma 79%

N#Cc1c(-c2ccccc2)nc(SCC(=O)N2CCN(c3ccccc3)CC2)[nH]c1=O
inactive: NCI-H23 lung 96.4% | NCI-H226 lung 108% | NCI-H322M lung 95.8% | HOP-62 NSCLC 87.7% | NCI-H460 lung 110% | HOP-92 NSCLC 85% | NCI-H522 lung 85.2% | A549/ATCC NSCLC 96.6% | 786-0 renal 97.9% | COLO 205 colon 103% | DU-145 prostate 120% | K-562 leukemia 112% | MALME-3M melanoma 94.9% | MDA-MB-231 breast 115% | RXF 393 renal 104% | SF-268 CNS 111% | SF-295 CNS 102% | SF-539 CNS 99.2% | UACC-257 melanoma 89.2% | M14 melanoma 96.7%

CC(C)c1ccc2occ(C=C3C(=O)NC(=O)NC3=O)c(=O)c2c1
inactive: NCI-H23 lung 97.5% | NCI-H226 lung 106% | NCI-H322M lung 116% | HOP-62 NSCLC 101% | NCI-H460 lung 102% | HOP-92 NSCLC 63% | NCI-H522 lung 88.7% | A549/ATCC NSCLC 100% | 786-0 renal 91.6% | COLO 205 colon 117% | DU-145 prostate 109% | K-562 leukemia 72.7% | MALME-3M melanoma 93.7% | MDA-MB-231 breast 98.9% | RXF 393 renal 87.4% | SF-268 CNS 89.3% | SF-295 CNS 119% | SF-539 CNS 121% | UACC-257 melanoma 96.1% | M14 melanoma 91.3%

O=C(O)c1cn(C2CC2)c2cc(N3CCN(C(=O)/C=C/c4ccc(Cl)cc4)CC3)c(F)cc2c1=O
inactive: NCI-H23 lung 86.8% | NCI-H226 lung 91.5% | NCI-H322M lung 71.5% | HOP-62 NSCLC 80.8% | NCI-H460 lung 58.7% | HOP-92 NSCLC 57.4% | NCI-H522 lung 75.1% | A549/ATCC NSCLC 77.4% | 786-0 renal 76.4% | COLO 205 colon 98.9% | DU-145 prostate 84.4% | K-562 leukemia 74.2% | MALME-3M melanoma 84.6% | MDA-MB-231 breast 68.1% | RXF 393 renal 72% | SF-268 CNS 62.4% | SF-295 CNS 80.7% | SF-539 CNS 72.2% | UACC-257 melanoma 81.9% | M14 melanoma 82.8%

COc1ccc(NC(=O)c2c(Nc3ccc(OC)cc3OC)n[nH]c2N)c(OC)c1
inactive: NCI-H23 lung 91.7% | NCI-H226 lung 89.9% | NCI-H322M lung 87.7% | HOP-62 NSCLC 94.3% | NCI-H460 lung 107% | HOP-92 NSCLC 74.1% | NCI-H522 lung 79.3% | A549/ATCC NSCLC 96.8% | 786-0 renal 107% | COLO 205 colon 100% | DU-145 prostate 108% | K-562 leukemia 95.6% | MALME-3M melanoma 107% | MDA-MB-231 breast 72.7% | RXF 393 renal 81.1% | SF-268 CNS 102% | SF-295 CNS 92.1% | SF-539 CNS 116% | UACC-257 melanoma 114% | M14 melanoma 89.6%

O=C(NCCCNc1nccc(-n2ccc3cccnc32)n1)c1c(F)cccc1F
inactive: NCI-H23 lung 101% | NCI-H226 lung 99.4% | NCI-H322M lung 103% | HOP-62 NSCLC 101% | NCI-H460 lung 104% | HOP-92 NSCLC 110% | NCI-H522 lung 101% | A549/ATCC NSCLC 102% | 786-0 renal 98% | COLO 205 colon 113% | DU-145 prostate 107% | K-562 leukemia 98.7% | MALME-3M melanoma 106% | MDA-MB-231 breast 95.5% | RXF 393 renal 108% | SF-268 CNS 96.3% | SF-295 CNS 98.4% | SF-539 CNS 97.9% | UACC-257 melanoma 113% | M14 melanoma 102%

O=[N+]([O-])c1cc(Cl)c2[nH]c3c(Cl)cc([N+](=O)[O-])cc3c2c1
inactive: HOP-62 NSCLC 15.3% | DU-145 prostate 22.9% | RXF 393 renal 12.4% | SF-268 CNS 12.9% | SF-539 CNS 23.8% | M14 melanoma 16.3%
active: NCI-H23 lung 9.08% | NCI-H226 lung -0.747% | NCI-H322M lung -0.868% | NCI-H460 lung -15.8% | HOP-92 NSCLC -14.3% | NCI-H522 lung -44% | A549/ATCC NSCLC -42% | 786-0 renal 8.87% | COLO 205 colon -73.6% | K-562 leukemia 3.44% | MALME-3M melanoma -16.5% | MDA-MB-231 breast -30.3% | SF-295 CNS -35.5% | UACC-257 melanoma -52.2%

CC12CCCC(CC(=O)c3[nH]c4ccccc4c31)C2 (stereo not given)
inactive: NCI-H23 lung 33.5% | NCI-H226 lung 60.8% | NCI-H322M lung 35.7% | HOP-62 NSCLC 28.2% | HOP-92 NSCLC 47% | A549/ATCC NSCLC 27.7% | 786-0 renal 41.4% | K-562 leukemia 11.2% | MALME-3M melanoma 36.4% | MDA-MB-231 breast 37.9% | SF-268 CNS 63.7% | SF-295 CNS 15.1% | UACC-257 melanoma 66.1%
active: NCI-H460 lung 7.52% | NCI-H522 lung 2.33% | COLO 205 colon 7.12% | DU-145 prostate -15.6% | RXF 393 renal -21.7% | SF-539 CNS -19.1% | M14 melanoma 3.66%

Nc1nc(Nc2cc(Cl)cc(Cl)c2)nn1S(=O)(=O)c1ccc2ccccc2c1
inactive: NCI-H23 lung 66.5% | NCI-H226 lung 66.7% | NCI-H322M lung 76.4% | HOP-62 NSCLC 66% | NCI-H460 lung 27.8% | NCI-H522 lung 69% | A549/ATCC NSCLC 42.7% | 786-0 renal 25.5% | COLO 205 colon 66.5% | DU-145 prostate 47.7% | K-562 leukemia 41.5% | MALME-3M melanoma 63% | MDA-MB-231 breast 35.3% | RXF 393 renal 30.6% | SF-268 CNS 52.4% | SF-295 CNS 93.6% | SF-539 CNS 83.5% | UACC-257 melanoma 83.3% | M14 melanoma 78.4%
active: HOP-92 NSCLC -10.4%

COc1ccc(C(=O)c2cc(OC)c3c(c2)OCO3)cc1O
inactive: NCI-H23 lung 30.4% | NCI-H226 lung 66.9% | NCI-H322M lung 51.4% | HOP-62 NSCLC 35.5% | HOP-92 NSCLC 44.1% | A549/ATCC NSCLC 24.5% | 786-0 renal 44% | COLO 205 colon 84.9% | K-562 leukemia 14.8% | MALME-3M melanoma 50.7% | MDA-MB-231 breast 16.4% | SF-268 CNS 27.6% | SF-295 CNS 15.5% | UACC-257 melanoma 65.6% | M14 melanoma 14.2%
active: NCI-H460 lung 8.5% | NCI-H522 lung -7.3% | DU-145 prostate -2.4% | RXF 393 renal -4.75% | SF-539 CNS 6.91%

FC(F)(F)c1ccccc1-c1cn2c(ccc3ccccc32)n1
inactive: NCI-H23 lung 85.3% | NCI-H226 lung 77.5% | NCI-H322M lung 96.1% | HOP-62 NSCLC 60.4% | NCI-H460 lung 85.3% | HOP-92 NSCLC 79.9% | NCI-H522 lung 49% | A549/ATCC NSCLC 80% | 786-0 renal 94.9% | COLO 205 colon 102% | DU-145 prostate 104% | K-562 leukemia 29.8% | MALME-3M melanoma 65.1% | MDA-MB-231 breast 69.5% | RXF 393 renal 84.4% | SF-268 CNS 90.3% | SF-295 CNS 62.1% | SF-539 CNS 78.6% | UACC-257 melanoma 70.3% | M14 melanoma 60.3%

O=[N+]([O-])c1cccc(-c2nc3sccn3c2-c2ccnc(NCCCNS(=O)(=O)c3ccc(C(F)(F)F)cc3)n2)c1
inactive: NCI-H23 lung 29.7% | NCI-H226 lung 23.8% | NCI-H322M lung 63.1% | HOP-62 NSCLC 50% | NCI-H460 lung 40.2% | HOP-92 NSCLC 53% | NCI-H522 lung 20.8% | A549/ATCC NSCLC 31.3% | 786-0 renal 51.8% | COLO 205 colon 24.7% | DU-145 prostate 47.3% | K-562 leukemia 20.6% | MALME-3M melanoma 30.5% | MDA-MB-231 breast 57.3% | RXF 393 renal 55.6% | SF-268 CNS 38.1% | SF-295 CNS 27.2% | SF-539 CNS 70.9% | UACC-257 melanoma 37.4% | M14 melanoma 27.7%

COc1ccc(-c2nc3sccn3c2/C=C/C(=O)c2cc(F)cc(F)c2)cc1
inactive: NCI-H23 lung 76.3% | NCI-H226 lung 80.5% | NCI-H322M lung 123% | HOP-62 NSCLC 85.8% | NCI-H460 lung 88.4% | HOP-92 NSCLC 18.6% | NCI-H522 lung 48.6% | A549/ATCC NSCLC 89.3% | 786-0 renal 89.1% | COLO 205 colon 68.3% | DU-145 prostate 86.2% | K-562 leukemia 19.1% | MALME-3M melanoma 102% | MDA-MB-231 breast 62.6% | RXF 393 renal 54.4% | SF-268 CNS 81.8% | SF-295 CNS 116% | SF-539 CNS 92.8% | UACC-257 melanoma 101% | M14 melanoma 89.2%
